Reference: PubChem BioAssay (Tox21)
Inconclusive results are not listed. Where a call stands in place of a potency, no number is given. Values without a mark were called inactive. Calls of active or inactive are those of the source. The call rests on the fitted dose curve; in most records, active means well fitted cell-killing curve with a large enough effect in the repeat runs; inconclusive means weak or mixed curves, or effect the other way; inactive means flat fitted curve, though single readings scatter.

Columns and labels:
[1] = cAMP Responsive Elements (CRE) small molecule antagonists, cell-based qHTS assay: qHTS cell viability counter screen (AID 2060913); further: nearly all actives have a fitted effect of over 40% in size
In short: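 Viability of NKH477-stimulated (0.25 uM final) CRE-bla HEK293T cells is measured by CellTiter-Glo luminescence following 3 hrs compound exposure at 37 C.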

[2] = cAMP Responsive Elements (CRE) small molecule agonists, cell-based qHTS assay: qHTS cell viability counter screen (AID 2060914);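 further: viability read after 3 h of compound exposure; nearly all actives have a fitted effect of over 50% in size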
In short: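 Cells are seeded and incubated 18 h, treated with compounds in DMSO for 3 h, read for the bla reporter, then given CellTiter-Glo; luminescence is measured after 30 min at room temperature.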
Potency means the concentration at half of the fitted maximal effect.

SMILES	Potency [1]	Potency [2]	viability change, negative = cytotoxic [1]	activity change, negative = cytotoxicity [2]
CC(O)CC(C)O (centres undefined)	inactive	inactive		
CC(C)(O)Cc1ccccc1	inactive	inactive		
COc1cc2nc(N3CCN(C(=O)C4COc5ccccc5O4)CC3)nc(N)c2cc1OC (centres undefined)	inactive	inactive		
CCCOC(C(=O)OC1CCN(C)CC1)(c1ccccc1)c1ccccc1	inactive	inactive		
Nc1ccc(C(=O)OCC(O)CO)cc1 (centres undefined)	inactive	inactive		
CC(C)c1ccc2oc3nc(N)c(C(=O)O)cc3c(=O)c2c1	inactive	inactive		
CN1CCCC1	inactive	inactive		
CO[C@H]1C=CO[C@@]2(C)Oc3c(C)c(O)c4c(O)c(c5c(c4c3C2=O)=NC2(CCN(CC(C)C)CC2)N=5)NC(=O)/C(C)=C\C=C/[C@H](C)[C@H](O)[C@@H](C)[C@@H](O)[C@@H](C)[C@H](OC(C)=O)[C@@H]1C	inactive	inactive		
O=C(O)CCCCCCCCCCCBr	inactive	inactive		
NCCCNCCSP(=O)(O)O			-1.42% [at 8.39 µM]	3.53% [at 8.39 µM]
O=C(O)Cc1ccc(OCCNC[C@H](O)c2ccccc2)cc1	inactive	inactive		
O=Cc1ccc(CO)o1	inactive	inactive		
CO[Si](OC)(OC)OC	inactive	inactive		
CC(=O)c1ccccc1O	inactive	inactive		
O=C1C(=O)c2ccccc2C(O)=C1C1CCC(c2ccc(Cl)cc2)CC1 (centres undefined)	inactive	inactive		
CC(C)(N=C=O)c1cccc(C(C)(C)N=C=O)c1	inactive	inactive		
Nc1ccccc1N	inactive	inactive		
CC1=CC(=O)c2ccccc2C1=O	inactive	inactive		
CC(=O)OC/C=C(C)/C=C/C=C(C)/C=C/C1=C(C)CCCC1(C)C	inactive	inactive		
C[N+](C)(C)CCCCCCCCCC[N+](C)(C)C	inactive	inactive		
CNC(C)=O	inactive	inactive		
CC(=O)CC(=O)Nc1ccccc1C	inactive	inactive		
CC[Si](OC(C)=O)(OC(C)=O)OC(C)=O	inactive	inactive		
CO[Si](CCCNCCNCCN)(OC)OC	inactive	inactive		

SMILES	Potency [1]	Potency [2]	viability change, negative = cytotoxic [1]	activity change, negative = cytotoxicity [2]
CC(=O)C(C)O (centres undefined)	inactive	inactive		
O=C(O)CCC(=O)c1ccc(-c2ccccc2)cc1	inactive	inactive		
CNCc1cc(F)ccc1Oc1ccc(Cl)c(Cl)c1	inactive	inactive		
CC[C@]12CCCN3CCc4c(n(c5ccccc45)[C@@](O)(C(=O)OC)C1)[C@@H]32	inactive	inactive		
OCc1ccc(Cl)cc1Cl	inactive	inactive		
CCCCCCCCC(=O)OCC(C)OC(=O)CCCCCCCC (centres undefined)	inactive	inactive		
c1ccc2c(c1)ccc1cc3c(ccc4ccccc43)cc12	inactive	inactive		
CCC(CC)CO	inactive	inactive		
C[C@]12C=CC(=O)C=C1[C@@H](F)C[C@@H]1[C@@H]2[C@@H](O)C[C@@]2(C)[C@H]1CC[C@]2(O)C(=O)CO	inactive	inactive		
Cc1cccc(C)c1NC(=O)CN1CCCC1	inactive	inactive		
C=C(C)[C@@H]1CC[C@@H](C)C[C@@H]1O	inactive	inactive		
CC(C)=CC(=O)O	inactive	inactive		
O=C1OC(=O)c2cc(-c3ccc4c(c3)C(=O)OC4=O)ccc21	inactive	inactive		
c1ccc2c(c1)ccc1c3ccccc3ccc21	inactive	inactive		
Nc1ccn([C@@H]2O[C@H](CO)[C@@H](O)[C@@H]2O)c(=O)n1	inactive	inactive		
O=C(O)CNCC(=O)O			19.6% [at 8.39 µM]	-11.1% [at 8.39 µM]
COC(=O)Nc1nc2ccc(S(=O)c3ccccc3)cc2[nH]1 (centres undefined)	inactive	inactive		
Nc1nnnn1-c1ccccc1	inactive	inactive		
Cc1c(O)cccc1O	inactive	inactive		
CC1CN(c2ccccc2)NC1=O (centres undefined)	inactive	inactive		
O=C(CCCl)NCc1ccccc1	inactive	inactive		
CC(=O)O[C@]1(C(C)=O)CC[C@H]2[C@@H]3C=C(Cl)C4=CC(=O)[C@@H]5C[C@@H]5[C@]4(C)[C@H]3CC[C@@]21C	inactive	inactive		
CN1CC(=O)N/C1=N/C(=O)Nc1cccc(Cl)c1	inactive	inactive		
Nc1ccn([C@H]2CS[C@@H](CO)O2)c(=O)n1	inactive	inactive		

SMILES	Potency [1]	Potency [2]	viability change, negative = cytotoxic [1]	activity change, negative = cytotoxicity [2]
O=C(CC(=O)c1ccccc1)c1ccccc1	inactive	inactive		
COc1ccc2c(c1OC)C(=O)O[C@@H]2[C@H]1c2c(cc3c(c2OC)OCO3)CCN1C	inactive	inactive		
Clc1ccc(Cl)c(Cl)c1Cl	inactive	inactive		
Cc1cc(O)c(Cl)c(C)c1Cl	inactive	inactive		
CN1CCN(C(c2ccccc2)c2ccccc2)CC1	inactive	inactive		
C=C(C)C(=O)OCC(CC)(COC(=O)C(=C)C)COC(=O)C(=C)C	inactive	inactive		
Oc1c(Cl)ccc(Cl)c1Cl	inactive	inactive		
c1ccc(CCc2ccccc2)cc1	inactive	inactive		
COc1ccc(C(Cl)=C(c2ccc(OC)cc2)c2ccc(OC)cc2)cc1	inactive	inactive		
Oc1cc2ccccc2c2ccccc12	13.7 µM (active)	13.7 µM (active)		
CC(=O)OC1CCCCC1C(C)(C)C (centres undefined)	inactive	inactive		
CC(=O)C1=C(C)[C@@H]2C[C@@]3(C1)[C@H](C)CC[C@H]3C2(C)C	inactive	inactive		
CCCC(C)C=O (centres undefined)	inactive	inactive		
c1ccc(OCc2ccc(CCCN3CCOCC3)cc2)cc1	inactive	inactive		
CCCCCCCCCCCCCCCCCCO	inactive	inactive		
CCCCS	inactive	inactive		
CCCCCCCCOCCCN	inactive	inactive		
CCOC(=O)OC(=O)OCC	inactive	inactive		
CCCCC(C)C(=O)O (centres undefined)	inactive	inactive		
NNC(=O)CCCCC(=O)NN	inactive	inactive		
CN1C(C)(C)CC(O)CC1(C)C	inactive	inactive		
O=C(CCCCCCCCC#CI)Oc1ccccc1	inactive	inactive		
C#C[C@]1(O)CC[C@H]2[C@@H]3[C@H](C)CC4=C(CCC(=O)C4)[C@H]3CC[C@@]21C	inactive	inactive		
Clc1ccccc1CN1CCc2sccc2C1	inactive	inactive		
